40 compounds from PubChem BioAssay (NCATS) can be followed below.

SMILES strings stand for the structures. Inconclusive results are not listed. Unmarked numbers belong to inactive results. The call rests on the fitted dose curve; in most records, active means well fitted cell-killing curve with a large enough effect; inconclusive means small, poorly fitted or top-dose-only effect; inactive means flat fitted curve, though single readings scatter.

The nature of the test: qHTS of pediatric cancer cell lines to identify multiple opportunities for drug repurposing: Primary screen for U-2 OS cells (AID 1347096).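 Further: plate controls were DMSO wells for no effect and bortezomib positive control wells for full effect; nearly all actives have a fitted effect of over 50% in size.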 The note with it: U-2 OS viability, CellTiter-Glo luminescence, 48 h; series mostly up to 46 µM; activity change, negative = cytotoxic: at the top concentration. The text has this:
Drug repurposing or repositioning has been offered as a strategy for drug development in oncology programs. This approach has special potential for childhood cancers and other rare or orphan diseases, where the expected return on new drug development has been a disincentive to pharmaceuticals.
In this project we exploit the poly-pharmacology of drugs to discover new indications via phenotypic screening of a panel of 19 well-characterized cell lines derived from solid tumors seen in children and adolescents. The goal is to identify approved drugs with previously unrecognized anticancer properties that has the potential to reveal new mechanisms and biological processes involved in carcinogenesis or drug resistance. We employed a titration-based paradigm (quantitative high-throughput screening or qHTS), where all compounds were tested at multiple concentrations for their effect on cell viability. Concentration-response curves (CRCs) were derived directly from the primary screen, and both potency and efficacy values were used to identify compounds with robust bioactivity profiles. We screened the NIH Chemical Genomics Center (NCGC) Pharmaceutical Collection (NPC) and Mechanism Interrogation Plate (MIPE) small molecule collections of approved and investigational compounds against these cell lines; and measured metabolically active cells after 48 hours of compound treatment as a proxy for cell viability.
Assay Submitter: Nathalia J. Martinez, National Center for Advancing Translational Sciences, National Institutes of Health, Rockville, MD, USA; email: natalia.martinez@nih.gov
[1] Shen, M et al. Quantitative high-throughput phenotypic screening of pediatric cancer cell lines identifies multiple opportunities for drug repurposing. Oncotarget 2017 Dec 19;9(4):4758-4772. PMID 29435139.
The cells were obtained from University of North Carolina (UNC), Pediatric Preclinical Testing Program (PPT), and Coriell Institute (CI).
qHTS cell viability assay:
Cells were assayed in growth media at a density of 500-1,000 cells/well. Five microliters of cells were dispensed into 1,536-well, white, solid-bottom, TC-treated plates (Greiner Bio One) using a multidrop dispenser and incubated at 37 degrees C, 5% CO2, under a humidified atmosphere for 5 hours. Twenty-three nanoliters of compounds and controls (neutral control DMSO or positive control bortezomib at final concentration of 2.3 µM) were subsequently transferred by Kalypsys pintool. For primary screens, the MIPE collection was tested at 11-point dilutions (final concentrations range from 0.78 nM to 46 µM) and the NPC collection at 8-point dilutions (final concentrations range from 0.59 nM to 46 µM). Compounds tested in follow-up screens were assayed at 11-point dilutions. Cells were incubated for 48 hours, followed by addition of 3 µL of CellTiter-Glo (Promega). After a 15 min incubation at room temperature, samples were analyzed for luminescence intensity using a ViewLux High-throughput CCD imager equipped with clear filters.
Background: qHTS replaces the single test concentration by a dilution series.
As to `C[C@]12C=CC(=O)C=C1CC[C@@H]1[C@@H]2[C@@H](O)C[C@@]2(C)[C@H]1CC[C@]2(O)C(=O)CO`, the “activity change, negative = cytotoxic” value is -5.41%. Then `N[C@@H](CCC(=O)N[C@@H](CS)C(=O)NCC(=O)O)C(=O)O`, with 3.12% [at 16.1 µM]; and `CCOC(=O)COc1ccc2c(C)c(CCN(CC)CC)c(=O)oc2c1Cl`, with 13.2%; and `CN(C(=O)CN(CCO)CC(=O)N(C)C(C)(C)Cc1ccccc1)C(C)(C)Cc1ccccc1`, with -18%.

As to `c1ccc(OCc2ccc(CCCN3CCOCC3)cc2)cc1`, the “activity change, negative = cytotoxic” value was -8.79%. For the compound `CCCSS/C(CCO)=C(\C)N(C=O)Cc1cnc(C)nc1N`, the “activity change, negative = cytotoxic” value is -8.76%. Consider `Oc1c(Cl)cc(Cl)cc1Sc1cc(Cl)cc(Cl)c1O`, for which the “activity change, negative = cytotoxic” value was 4.8%.

With `OC[C@H]1O[C@H](O[C@]2(CCl)O[C@H](CCl)[C@@H](O)[C@@H]2O)[C@H](O)[C@@H](O)[C@H]1Cl`, the “activity change, negative = cytotoxic” value was 0.754%. The value for `COc1cccc(CCc2ccccc2OCC(CN(C)C)OC(=O)CCC(=O)O)c1` (stereo not given) was -14.3%; that for `CC1(C)O[C@@H]2C[C@H]3[C@@H]4CCC5=CC(=O)CC[C@]5(C)[C@@]4(F)[C@@H](O)C[C@]3(C)[C@]2(C(=O)CCl)O1` was -12.4%.

Regarding `CC(=O)Oc1ccc(C(=C2CCCCC2)c2ccc(OC(C)=O)cc2)cc1`, the “activity change, negative = cytotoxic” value is -1.34%.

Consider `CC(C)=CCC1C(=O)N(c2ccccc2)N(c2ccccc2)C1=O`, for which the “activity change, negative = cytotoxic” value is -20.5%. For the compound `CC(C)(C(=O)c1cccnc1)c1cccnc1`, the “activity change, negative = cytotoxic” value was -4.08%. For the compound `COc1c2occc2c(OC)c2c(=O)cc(C)oc12`, the “activity change, negative = cytotoxic” value was 2.82%. Then `O=C(COc1ccc(Cl)cc1)N1CCN(Cc2ccc3c(c2)OCO3)CC1`, with -7.91%; and `Cc1cc(O)c(C(C)C)cc1Cl`, with 20.9%; and `COC(=O)[C@@H]1CC2=CC(=O)CC[C@]2(C)[C@@]23O[C@@H]2C[C@@]2(C)[C@@H](CC[C@@]24CCC(=O)O4)[C@H]13`, with -3.14%.

As for `Oc1ccc(Cl)cc1Sc1cc(Cl)ccc1O`, the “activity change, negative = cytotoxic” value was -25.2%. For the compound `CCN(CC)C(=O)N1CCN(C)CC1`, the “activity change, negative = cytotoxic” value was 1.15%. With `COc1ccc(OC)c(C(O)CNC(=O)CN)c1` (stereo not given), the “activity change, negative = cytotoxic” value is 10.9%.

For the compound `O=C(CCN1CCC(c2ccccc2)C1)c1ccc2c(c1)OCCO2` (stereo not given), the “activity change, negative = cytotoxic” value is 4.34%. On to `C[C@@H]1C[C@H]2[C@@H]3C[C@H](F)C4=CC(=O)C(Cl)=C[C@]4(C)[C@@]3(F)[C@@H](O)C[C@]2(C)[C@@]1(O)C(=O)CO`, for which the “activity change, negative = cytotoxic” value is -7.15%. Then `CCN1CCC[C@H]1CNC(=O)c1c(OC)ccc(Br)c1OC`, with 6.11%; and `CN(C)/N=N/c1nc[nH]c1C(N)=O`, with -6.17%. For the compound `O=S1(=O)c2cccc3cccc(c23)N1CCCN1CCN(c2ccc(F)cc2)CC1`, the “activity change, negative = cytotoxic” value is -21.2%. Then `NC(=O)c1cc[n+](CC2=C(C(=O)[O-])N3C(=O)[C@@H](NC(=O)Cc4cccs4)[C@H]3SC2)cc1`, with 7.59%.

For `CC(=O)[C@H]1CC[C@H]2[C@@H]3C[C@H](C)C4=CC(=O)CC[C@]4(C)[C@H]3[C@@H](O)C[C@]12C`, the “activity change, negative = cytotoxic” value was -11.7%.

Regarding `O=c1ccc2ccccc2o1`, the “activity change, negative = cytotoxic” value is 14.3%. Take `CCCCCCCCCCCCCCCCOP(=O)([O-])OCC[N+](C)(C)C`: the “activity change, negative = cytotoxic” value is 10%. Then `C[C@]12CCC(=O)C=C1[C@@H]1C[C@@H]1[C@H]1[C@@H]3[C@@H]4C[C@@H]4[C@@]4(CCC(=O)O4)[C@@]3(C)CC[C@@H]12`, with -16%; and `CCCCCCCCCCCCCCNCCO`, with 12.1%; and `C/C=C/c1ccc(OC)cc1`, with 9.87%. The value for `NCCCC[C@H](N[C@@H](CCc1ccccc1)C(=O)O)C(=O)N1CCC[C@H]1C(=O)O` was 4.59%; that for `CNCC[C@@H](Oc1ccccc1C)c1ccccc1` was -0.937%. Then `CCN(CC)C(=O)/C(C#N)=C/c1cc(O)c(O)c([N+](=O)[O-])c1`, with -25.2%. Take `Cc1ccc(C(=O)C(C)CN2CCCCC2)cc1` (stereo not given): the “activity change, negative = cytotoxic” value is -1.2%.

For the compound `CC(=O)N(O)CCCCCNC(=O)CCC(=O)N(O)CCCCCNC(=O)CCC(=O)N(O)CCCCCN`, the “activity change, negative = cytotoxic” value was -19.8%.

As for `CC(=O)OCC(=O)NCCCOc1cccc(CN2CCCCC2)c1`, the “activity change, negative = cytotoxic” value is 2.04%.

Take `Cc1cccc(C)c1NC(=O)CN1CCN(CCCC(c2ccc(F)cc2)c2ccc(F)cc2)CC1`: the “activity change, negative = cytotoxic” value was 6.6%. The value for `CC(=O)OCC(=O)[C@@]1(O)CC[C@H]2[C@@H]3CCC4=CC(=O)C=C[C@]4(C)[C@H]3[C@@H](O)C[C@@]21C` was 7.83%.
